# Experimental data reported in paper PMC4102417.
# Tested on: murine 3T3 fibroblasts
# Experiment: primary screen, percent viability or growth; higher = less effect of the substance
# Description: Similarly, for measuring the cytotoxicity concentration (CC50) for 3T3 fibroblast cells, cultures were incubated with drugs for 72 hours and developed using Alamar Blue (Alamar Biosciences Inc, Sacramento, CA) as previously described.
row,SMILES,Mammalian (3T3) cell % growth at 10 uM
1,CC(=O)Oc1ccc(/C=C/c2cc(OC(C)=O)cc(OC(C)=O)c2)cc1,31.6%
2,CCCCC1C(=O)N(c2ccccc2)N(c2ccc(O)cc2)C1=O (stereo not shown),72.8%
3,COc1c(-c2coc3cc4c(cc3c2=O)CC(O)C(C)(C)O4)ccc2c1C=CC(C)(C)O2 (stereo not shown),59%
4,COc1ccc2c(c1)[nH]c1c(C)nccc12,87.2%
5,CC(C)c1c(O)ccc2c1CC[C@H]1C(C)(C)CCC[C@]21C,67.4%
6,O=C(/C=C(/O)c1ccccc1)c1ccccc1O,100%
7,COc1ccc(-c2cc(=O)c3c(O)cc(O)cc3o2)cc1,77.4%
8,CCOc1ccc(Cc2nccc3cc(OCC)c(OCC)cc23)cc1OCC,95.1%
9,CCN(CC)CCOc1ccc2c(c1)C(=O)c1cc(OCCN(CC)CC)ccc1-2,89%
10,N#Cc1nn(-c2c(Cl)cc(C(F)(F)F)cc2Cl)c(N)c1S(=O)C(F)(F)F (stereo not shown),100%
11,CC1(C)C(=O)C=CC2(C)C1CC(O)C1(C)C2CCC2(C)C(c3ccoc3)OC(=O)C3OC321 (stereo not shown),76%
12,Clc1ccc(COC(Cn2ccnc2)c2ccc(Cl)cc2Cl)cc1 (stereo not shown),100%
13,Nc1nc(=S)c2[nH]cnc2[nH]1,98.3%
14,COc1ccc2[nH]cc(CCN)c2c1.Cl,24.2%
15,COc1ccc2cc3[n+](cc2c1OC)CCc1cc2c(cc1-3)OCO2,75.8%
16,CCCCCC(=O)O[C@]1(C(C)=O)CC[C@H]2[C@@H]3CCC4=CC(=O)CC[C@]4(C)[C@H]3CC[C@@]21C,100%
17,CCCOc1ccc2nc(NC(=O)OC)[nH]c2c1,52.8%

row,SMILES,Mammalian (3T3) cell % growth at 10 uM
1,COc1ccc2cc1Oc1ccc(cc1)C[C@H]1c3cc(c(OC)cc3CCN1C)Oc1c(OC)c(OC)cc3c1[C@H](C2)N(C)CC3,14.6%
2,COc1ccc(Cc2nccc3cc(OC)c(OC)cc23)cc1OC.Cl,93.1%
3,Cc1nc2ccccn2c(=O)c1CCN1CCC(C(=O)c2ccc(F)cc2)CC1,91.6%
4,C[C@H]1COC2=C1C(=O)C(=O)c1c2ccc2c1CCCC2(C)C,87%
5,CNCCC=C1c2ccccc2CCc2ccccc21,100%
6,O=c1[nH]c(=O)n([C@H]2C[C@H](O)[C@@H](CO)O2)cc1F,86.2%
7,Oc1ccc(Cl)c2cccnc12,49.7%
8,CCN(CCCCOC(=O)c1ccc(OC)c(OC)c1)C(C)Cc1ccc(OC)cc1 (stereo not shown),92.3%
9,CCCCCCCCCCCCCC(=O)O[C@@H]1[C@@H](C)[C@@]2(O)[C@@H](C=C(CO)C[C@]3(O)C(=O)C(C)=C[C@@H]23)[C@@H]2C(C)(C)[C@]12OC(C)=O,89.2%
10,COc1cc(O)c(C(=O)c2ccccc2)cc1O,47.4%
11,COc1cc(OC)c2c(=O)c(O)c(-c3ccc(OC)c(OC)c3)oc2c1,39.6%
12,CC(=O)OC1c2c(ccc3ccc(=O)oc23)OC(C)(C)C1OC(=O)CC(C)C (stereo not shown),81.2%
13,CC(=O)[C@H]1CC[C@H]2[C@@H]3CC[C@H]4C[C@@H](O)CC[C@]4(C)[C@H]3CC[C@]12C,100%
14,CCC(=O)O[C@H]1CC[C@H]2[C@@H]3CCc4cc(O)ccc4[C@H]3CC[C@]12C,100%
15,CC(=O)Oc1ccc(Cl)c2cccnc12,0.5%
16,CC(=O)OC1CC2C(C)(C)C(=O)C3OC3C2(C)C2CCC3(C)C(c4ccoc4)OC(=O)C4OC43C12C (stereo not shown),73.4%
17,COc1ccc(-c2coc3cc(O)ccc3c2=O)c(O)c1O,1.4%
